Reference: PubChem BioAssay

Assay: PSAC antagonists in infected red cells, primary screen, cell-based, P. falciparum Indochina, OD700, 18 h (AID 1157)
Conditions: P. falciparum Indochina infected erythrocytes, osmotic lysis OD700, 18 h; higher = more signal, called active from +8 up or from −8 down

z-score, inactive:
C=C(COC)/C(=C/C[C@@H](OC(C)=O)c1ccccc1OCCO)c1cc(C(=O)OC)ccc1OC 1.04, COCC(=C=CC[C@@H](O)c1cccc(OCCO)c1)C[C@@H](O)COCc1ccccc1 -2.47, CCCCC=C[C@@H](NC(=O)c1ccc(C(F)(F)F)cc1)c1ccccc1 0.373, COC(=O)[C@]1(CO)N=C(c2ccc(OCCCO)cc2)O[C@@H]1c1ccccc1CN=[N+]=[N-] 0.497, COC(=O)[C@@]1(Cc2ccc(OC)cc2)[C@H]2c3cc(C(=O)N4CCCC4)n(CCc4ccc(OC)c(Br)c4)c3C[C@H]2CN1C(=O)c1ccccc1 0.568, COCCOC(=O)N1C(=O)[C@@]2(c3cc(C#CCC(C(=O)OC)C(=O)OC)ccc31)[C@H](C(=O)N1CCc3cc(OC)c(OC)cc3C1)[C@H]1C(=O)O[C@H](c3ccccc3)[C@H](c3ccccc3)N1[C@@H]2c1ccc(O)cc1 0.0513, CCC(CC)C(O)C1C=CC2C(=O)N(C)C(=O)C2N1N1CCCCC1 (stereo not given) 0.729, COc1cc2c(cc1O)C(c1ccc(CN3CCCC3)cc1)N(Cc1ccc([N+](=O)[O-])o1)CC2 (stereo not given) 0.818, COc1cc(OC)c(C(O)C2C=CC3C(=O)N(c4ccccc4)C(=O)C3N2Nc2ccccc2F)cc1Br (stereo not given) 1.54, NC(=O)N1C(=O)C2C(C1=O)C1C=C(CCCO)C2C(c2ccc(CN3CCCC3)cc2)N1Cc1cccc(OC(F)(F)F)c1 (stereo not given) 0.208, CC(C)C[C@H]1NC(=O)[C@@]23C(=O)N[C@@H](Cc4ccccc4)C2[C@H](C)[C@@]2(C)O[C@H]2C3/C=C/C/C=C\CNC(=O)[C@@H]2CCCN2C1=O (stereo not given in full) -0.234, COC(=O)[C@@]1(Cc2ccc(F)cc2)[C@H]2c3cc(C(=O)N(C)C)n(CCn4cc([N+](=O)[O-])nc4C)c3C[C@H]2CN1C(=O)c1ccccc1 0.544, C=CC[C@]1(C(=O)NCCCOC)N=C(c2ccc(OCCCO)cc2)O[C@H]1c1ccccc1 0.643, COCCOC(=O)N1C(=O)[C@@]2(c3cc(C#CC4=CCCCC4)ccc31)[C@H](c1ccccc1OCCO)N1[C@H](c3ccccc3)[C@H](c3ccccc3)OC(=O)[C@H]1[C@@H]2C(N)=O -0.0482, CC(C)C[C@@H]1NC(=O)[C@@]23C(=O)N[C@@H](Cc4ccccc4)C2[C@H](C)[C@@]2(C)O[C@H]2C3/C=C/C/C=C\CNC(=O)[C@@H](CC(C)C)NC1=O (stereo not given in full) -0.0134
